Reference: the supplement of paper PMC12632987

T1: USP38, Q8NB14
T1 chain: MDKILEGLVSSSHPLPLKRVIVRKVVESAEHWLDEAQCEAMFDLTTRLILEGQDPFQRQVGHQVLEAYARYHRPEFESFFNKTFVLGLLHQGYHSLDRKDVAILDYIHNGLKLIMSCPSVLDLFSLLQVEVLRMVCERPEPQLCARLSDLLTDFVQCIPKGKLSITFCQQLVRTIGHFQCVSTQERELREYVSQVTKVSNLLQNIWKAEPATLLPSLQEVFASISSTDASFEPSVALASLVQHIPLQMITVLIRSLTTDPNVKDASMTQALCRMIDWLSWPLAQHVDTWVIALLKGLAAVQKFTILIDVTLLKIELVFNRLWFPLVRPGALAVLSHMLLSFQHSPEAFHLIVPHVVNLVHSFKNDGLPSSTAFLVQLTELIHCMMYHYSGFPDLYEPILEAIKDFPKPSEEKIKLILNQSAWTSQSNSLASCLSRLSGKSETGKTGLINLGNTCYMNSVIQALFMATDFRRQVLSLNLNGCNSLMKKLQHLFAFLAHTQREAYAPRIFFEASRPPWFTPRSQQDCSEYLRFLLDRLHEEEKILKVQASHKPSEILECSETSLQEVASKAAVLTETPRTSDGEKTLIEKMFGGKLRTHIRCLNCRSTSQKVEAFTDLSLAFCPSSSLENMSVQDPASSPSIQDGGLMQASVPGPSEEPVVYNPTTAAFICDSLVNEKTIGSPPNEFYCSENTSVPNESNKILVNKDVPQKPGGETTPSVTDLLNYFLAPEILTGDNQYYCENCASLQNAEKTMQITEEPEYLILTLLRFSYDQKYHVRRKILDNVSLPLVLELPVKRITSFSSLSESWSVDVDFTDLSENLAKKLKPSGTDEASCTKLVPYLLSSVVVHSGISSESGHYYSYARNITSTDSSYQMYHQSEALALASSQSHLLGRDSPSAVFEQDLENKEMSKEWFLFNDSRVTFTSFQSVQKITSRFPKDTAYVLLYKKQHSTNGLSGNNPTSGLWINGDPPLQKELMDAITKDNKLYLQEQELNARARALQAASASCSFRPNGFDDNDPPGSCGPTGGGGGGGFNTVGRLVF

B1: usp_38_diff_out_16_25_196 (protein)
chain: EVEALLRAHDEIGRAAGLVLRAREEEDPERQRELLREALEHLRRALEILREELRVDEETARELEELIERAERLLEEGAPAEEVIAVIEEAIDLAVDALAE
B2: usp_38_diff_out_16_25_191 (protein)
chain: SVEALLRAHDKLGEAAGYILQAKEKKDSEEARKLLEKAVKALEEALKILVEELKIDPKDAEEIEKLIKEAKKLLKEGAPVEEVIKVLEKAVDAAAKALAK
B3: usp_38_diff_out_16_25_199 (protein)
chain: NVEALLKAHDELGKAAGYILEAREHLDSPEVKELLEKAIEHLEEALKIMKEELKIPQETAKKIQELIEKAKKLLEEGADPEEVIKALEEAIDAAADALAS
B4: usp_38_diff_out_16_25_202 (protein)
chain: EVEALLRAHDELGEAAGYILRARESEDEEERKKLLREALESLEKALDIMKKELKIPEEVAKKIQELIDEAKEKLEAGAPFEEVIKLLEEAIDLAAEALAA
B5: usp_38_diff_out_16_25_188 (protein)
chain: NVEALLEAHHHLGLAAGYIVLAKEHKDSEKAREYLEKAIEHLEEALRILEEELNIDEETAEEIRKLIEKAKKLLKEGAPVEEIIKLLEEAIDLMAKALAE
B6: usp_38_diff_out_16_13_187 (protein)
chain: SELEKLLKKLEELTKKAEEKKKELEKLIKEGAPKEEIREKLEELRELLIEAAGTILEIRNLMVEKANEEQRKKAREKLKEAEEKLNEAINLYVEKELELA
B7: usp_38_diff_out_16_25_193 (protein)
chain: NVEALLRAHDALGRAAGYVVRARELGESPEARELLREAIRALREALRILREELRIPEEVARRIEEAIERAERLLEAGEPVEEVIEALEEAIDLAAAALAA
B8: usp_38_diff_out_16_25_192 (protein)
chain: SVEALLRAHDLLGEAAGYILEAKEHKDSPKARELLEKAIKSLEEALRVMKEELKIDEEKAEEIEKLIKEAKKLLKEGAPVEEVIKVLEEAVDKAADALAE
B9: usp_38_diff_out_16_25_194 (protein)
chain: EVEALLKAHDEIGWAAGKLLEAKESKDPEEQKKLLEEALKHLEKALKILKEELKIDEETLKKIEELIKKAKKLLKEGAPFEEVIKTLEEAIDLAVDALNK
B10: usp_38_diff_out_16_25_190 (protein)
chain: NVEALLRAHDELGRAAGYIVLAREHADSPEVKELLREAIESLERALRIAEEELHIPEEVAEKVKKLIEEAKKLLEEGADPEEVIKKLEEALDLLAEALAE
B11: usp_38_diff_out_16_25_201 (protein)
chain: EVEALLEAHDHLGDAAGYVLRAKESEDEEERKRLLREALESLRRALDILRERLHIPEEEAERIEALIEEAERLLEEGAPFEEVIAVVEEAIDLAAEALAR
B12: usp_38_diff_out_16_37_203 (protein)
chain: SAAEVEALMARLREAVERARELIERARRAIEEGADEAEIERLLEEATRALEEAGRALAEILLLDPARYPEARALYDETAARFGEVVAEARDARRERRARA
B13: usp_38_diff_out_16_25_189 (protein)
chain: SVEALLKAHEELGEAAGYIVQARENKDKPEARELLKKAIESLEKALEILEKELKIDEKVAKEIREKIERARKLLEEGKPVEEVIKELEEALDLAIEALAK
B14: usp_38_diff_out_16_25_197 (protein)
chain: SVEALLEAHDLIGRAAGYVLRARESEDPEEQRKLLREALEHLEEALKLLEEKLKIDPEKAKEIKKLIEEAKKLLEEGAPIEEVIAVVEKAIDLAVDALNE
B15: usp_38_diff_out_16_25_200 (protein)
chain: SVEALLEAHDHLGEAAGHILRAKESKDEEEKKKLLEEAIKHLEKALKIMKEKLKIPEEVAEEIEKKIERAKKLLEEGAPFEEVIKELEEAIDLAAKALAA
B16: usp_38_diff_out_16_25_195 (protein)
chain: SVEALLRAHDLIGRAAGLVLRARESEDPEEQRRLLEEAIRHLEEALELLKEELKIDEETAEKIEKLIEEARRLLEEGAPFEEVIKVLEEAIDLAVDALAK

Target: T1, USP38, Q8NB14
Assay: median log2 fold change of GCK-ALFA target abundance (FLAG IP / Myc IP barcode read proportion) (log2 ratio); each designed protein is fused to an ALFA-tag nanobody in HEK293 cells to bring the named protein to FLAG-tagged glucokinase (GCK); Myc marks an untargeted standard; higher = target protein stabilised (more abundant)
Details: target protein: 3xFLAG-MCP-GCK-ALFA reporter; HEK293 landing pad (RPLP)
Outline: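 Sequencing of reverse-transcribed, amplified circular RNA barcodes from anti-FLAG and anti-Myc immunoprecipitates provided the readout for an ALFA-nanobody-fused binder library recombined into HEK293 landing-pad cells. Those cells were induced with 2 μg mL^−1 doxycycline, transfected with a plasmid expressing a FLAG-tagged target and a Myc-tagged standard, and lysed after 48 h. Target abundance is the per-binder median log2 ratio of FLAG to Myc barcode read proportions. Only barcodes at a proportion of ≥10^−7 in both replicates and binders with ≥3 barcodes per replicate were kept, with a 10^−6 pseudocount added before the two replicates were pooled.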

| Binder | median log2 fold change |
| --- | --- |
| B1 | 0.215 |
| B2 | 0.0845 |
| B3 | 0.324 |
| B4 | 0.316 |
| B5 | 0.00197 |
| B6 | -0.622 |
| B7 | 0.174 |
| B8 | 0.243 |
| B9 | 0.00535 |
| B10 | 0.107 |
| B11 | 0.237 |
| B12 | -0.344 |
| B13 | 0.371 |
| B14 | 0.179 |
| B15 | 0.457 |
| B16 | 0.188 |
